# This is a sample that favours compounds with a hit; in the whole collection about 4.8% have one here.
# D3 ag: agonists of human D3 dopamine receptor; AID 652048; max activation, %; actives 0.58% (n = 410,000); D3R DiscoveRx beta-arrestin cells, luminescence, 90 min; in the data active = max activation above about 30%; note: 0% is about no effect
# Target sequence (P35462 whole entry, looked up): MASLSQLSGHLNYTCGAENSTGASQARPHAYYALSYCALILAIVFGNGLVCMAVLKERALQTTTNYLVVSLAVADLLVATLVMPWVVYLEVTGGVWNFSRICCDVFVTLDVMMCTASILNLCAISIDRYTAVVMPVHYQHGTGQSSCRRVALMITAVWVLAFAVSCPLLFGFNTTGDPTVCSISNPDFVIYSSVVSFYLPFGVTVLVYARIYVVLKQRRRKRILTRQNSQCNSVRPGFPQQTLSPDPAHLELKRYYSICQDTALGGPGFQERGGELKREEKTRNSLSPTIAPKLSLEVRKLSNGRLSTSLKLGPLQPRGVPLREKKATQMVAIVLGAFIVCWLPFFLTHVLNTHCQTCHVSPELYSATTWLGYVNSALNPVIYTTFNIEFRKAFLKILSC
#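 Agonist-mode cell screen: cells plated at 1500/well and incubated overnight at 37 °C, then exposed to library compounds for 90 min at 37 °C. Detection reagent was added for 30–60 min at room temperature, and luminescence was read.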
# D3 antag: antagonists of human D3 dopamine receptor; D3R cells, DiscoveRx beta-arrestin luminescence, antagonist mode; active compounds read low; actives 2.5% (n = 360,000); AID 652054; P35462; max response, negative = inhibition, %; in the data active = max response below about -50%; inconclusive = no clear call, values can overlap the other calls; note: % is set by controls: 0 for no effect and ±100 for the full control effect
#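 Cells expressing the human receptor were seeded at 1500 cells/well, incubated overnight at 37 degrees C in 5% CO2, then exposed to library compounds with dopamine controls for 90 minutes at 37 degrees C before luminescent detection.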
# ATXN2 expr inh: inhibitors of ATXN2 expression. HEK-293 ATXN2-luciferase reporter, luminescence, 24 h. Potency, µM (highest dose often 57 µM), for the others: at the highest dose activity change, negative = inhibition, actives largely listed as inhibitors. actives 0.72% (n = 360,000). AID 1745845; note: potency is the fitted concentration of half-maximal effect; % is set by controls: 0 for no effect and ±100 for the full control effect; nearly all actives have a fitted effect of over 55% in size
#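 qHTS (up to 57 uM final) was run with 24 h compound exposure of reporter cells at 37 °C. Each well was multiplexed: SteadyGlo luminescence measured ATXN2-luciferase expression after a fluorogenic Gly-Phe-AFC viability readout (25 uM final).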
# HepG2 tox: counter-screen for TGF-b inhibitors: cytotoxicity in HepG2 cells. Potency, µM (doses to about 46.1 µM), for the others: at the top dose activity change, negative = cytotoxicity, usual class: cytotoxic. HepG2 CAGA-GFP viability, ATP luminescence, 18 h. actives 0.76% (n = 410,000); note: potency is the fitted concentration of half-maximal effect
#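 HepG2 CAGA-GFP cells (1000/well, DMEM with 1% FBS) received compound, then TGF-beta at 500 pg/mL final, and were incubated 18 hours at 37 degrees C. Viability was read by CellTiter-Glo luminescence. Media-only wells were set as complete cell-killing and DMSO as no toxicity.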
# TGFb inhibitor: blocks TGF-b signaling; HepG2 CAGA-GFP TGF-b/SMAD3 reporter, GFP fluorescence, 18 h; TGF-beta stimulated, 500 pg/mL final; Potency, µM (highest dose often 46.1 µM), for inactives: top-dose activity, negative = inhibition, actives largely listed as inhibitors; actives 1.2% (n = 410,000); AID 588855; note: potency is the fitted concentration of half-maximal effect; % is set by controls: 0 for no effect and ±100 for the full control effect; nearly all actives have a fitted effect of over 65% in size
#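 GFP signal (ex488/em500-530) from TGF-beta-stimulated HEPG2 CAGA-GFP cells, 500 pg/mL final, 18 h at 37 degrees C in DMEM plus 1% FBS, normalized to unstimulated and DMSO-stimulated controls.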
# ATXN viability: cell viability loss in ATXN counter-screen; Potency, µM (top dose mostly 56.7 µM), hits mostly cytotoxic; S2 cells (HEK-293 line with an ATXN2-luciferase reporter) viability, CellTiter-Fluor protease fluorescence, 24 h; actives 0.49% (n = 400,000); AID 651635; note: potency is the fitted concentration of half-maximal effect; nearly all actives have a fitted effect of over 40% in size
# Active calls of the source: *; i = inactive; ? = inconclusive; nt = not tested or not shown; ! = not active in a repeat; [ ] = another dose, or the depositor's remark. Unless noted, calls come from the whole dose curve; as a rule, active = well fitted curve in the direction sought with a large enough effect; inconclusive = small, poorly fitted or top-dose-only effect, or another doubt; inactive = no such curve, though single readings can be large; an effect the other way counts as inactive or inconclusive.
SMILES,D3 ag,D3 antag,ATXN2 expr inh,HepG2 tox,TGFb inhibitor,ATXN viability
CC(C)(C)c1ccc([C@@H](O)CCCN2CCC(C(O)(c3ccccc3)c3ccccc3)CC2)cc1,nt,nt,nt,nt,nt,i
COc1cc(CCC(C)NCc2ccccc2)ccc1O (configuration not stated),32*,-17,2%,-9%,0%,i
N#CC(C#N)=C1SC(=Nc2ccccc2)C(=Nc2ccccc2)N1c1ccccc1,-17,0,27µM*,11%,-3%,27µM*
COc1cccc(Nc2sc(C(=O)c3ccc(F)cc3)c(N)c2C(=O)NCc2ccc(Cl)cc2)c1,4,nt,-14%,-40%,?,i
COc1nc(-c2ccccc2)ccc1-c1noc(-c2ccco2)n1,-1,24,80%,-24%,-24%,i
CSc1ccc(C2C(C#N)=C(N)Oc3c2ccc(=O)c2c(C)oc(C)c32)cc1 (configuration not stated),-13,-51*,-22%,-11%,75%,i
COc1cccc(CNC(=O)CSc2c3c(nc4ccc(Cl)cc24)CCCC3)c1OC,-4,nt,nt,-57%,?,nt
Cc1cccc(OCC(=O)Nc2ccc(Cl)c(-c3nc4ncccc4o3)c2)c1C,18,nt,?,-15%,-4%,?
CCCCNC(=O)CCCN1C(=O)CCn2nc(-c3cccn3C)cc21,0,nt,3%,1%,-2%,i
O=C(c1ccco1)N(Cc1cc2cc3c(cc2nc1N1CCOCC1)CCC3)CC1CCCO1 (configuration not stated),nt,nt,nt,nt,nt,i
O=C(NC(c1cccnc1)C(F)(F)F)c1cc(COc2ccc3c(c2)CCCC3)on1 (configuration not stated),8,35,-17%,-26%,11µM*,?
OCCC1CN(C2CCN(c3ccccc3F)CC2)CCN1Cc1ccccc1 (configuration not stated),-20,-103*,nt,-12%,-15%,nt
CC(=O)Nc1nnc(SCc2ccccc2F)s1,2,10,50%,2%,-14%,i
Nc1cccc2c(O)cccc12,27,2,-7%,13%,6%,i
CCOc1ccc(/C=C/C(=O)N(CC)CC(=O)Nc2ccc3c(c2)OCCO3)cc1OCC,-18,-57*,2%,14%,13%,i
COc1cc2ncnc(Nc3ccc(F)c(Cl)c3)c2cc1NC(=O)C=CCN1CCCCC1,nt,nt,31µM*,nt,nt,nt
CN(Cc1ccccc1)C(=O)c1nc[nH]c1C(=O)N1CCN(c2ccccc2)CC1,0,1,15%,0%,2%,i
Cc1ccc(CN2CCN(Cc3ccc(-n4cccn4)cc3C)CC2CCO)cc1 (configuration not stated),-16,?,-23%,-7%,-18%,i
CCOC(=O)[C@H](CCc1ccccc1)N[C@H]1CCc2ccccc2N(CC(=O)O)C1=O,6,11,24µM*!,12%,9%,35µM*!
COc1cc(CN2CCC(Cc3ccccc3)CC2)cc(OC)c1OC,-19,?,-12%,-24%,1%,i
O=C(CCl)Nc1ccc(-c2ccccc2)cc1,-3,-21,nt,11µM*,?,10µM*
CCOc1ccc(CNC(=O)C2CCN(S(=O)(=O)c3cn(C)cn3)CC2)cc1,-9,nt,nt,5%,17%,nt
CC(=O)Nc1ccc(N=Nc2ccccc2)cc1,2,0,65%,-2%,-6%,i
CCc1ccc(CN2CCC(CO)(CC3CCCCO3)CC2)o1 (configuration not stated),-30,?,-2%,9%,10%,i
COCCCNCCOCCSc1ccc(Cl)cc1,-31,-68*,-20%,-18%,14%,i
SMILES,D3 ag,D3 antag,ATXN2 expr inh,HepG2 tox,TGFb inhibitor,ATXN viability
COc1ccc(S(=O)(=O)N2CCN(CCOc3ccc(Br)cc3)CC2)cc1OC,0,8,nt,-46%,?,i
O=C(Nc1ccccc1)N1CCN(c2nc(-c3ccccc3)ns2)CC1,36*,11,?,2%,?,?
CC1CN(CC(=O)NCCc2ccncc2)Cc2ccccc2O1 (configuration not stated),nt,nt,nt,nt,nt,i
O=C(c1cccnc1)C1CCCN(Cc2ccc3c(c2)CN(C(=O)c2cccs2)CCO3)C1 (configuration not stated),nt,nt,nt,nt,nt,i
Fc1cc(Br)ccc1Nc1c2c(nc3nc(-c4cccs4)nn13)CCCC2,7,nt,7%,-49%,10µM*,i
COc1ccc(CCNC(=O)CCn2c(=O)c3ccccc3n(Cc3ccccc3F)c2=O)cc1OC,1,nt,-10%,-2%,-20%,i
Cc1ccc(P(=O)(c2ccc(C)cc2)[C@@H](NC(c2ccccc2)c2ccccc2)c2ccccc2)cc1,-17,-109*,?,nt,nt,?
CC(C)C[C@H]1CNC(=S)N1C[C@H]1CCCN1C[C@H](CC(C)C)N1C[C@H](Cc2ccc(O)cc2)N(CC2CCCCC2)C1=S,5,20,?,nt,nt,nt
C[C@@H]1CN([C@H](C)CO)S(=O)(=O)c2ccc(Br)cc2O[C@H]1CN(C)C(=O)C1CCCCC1,4,-74*,?,6%,27%,?
C#CCOCCOCCOCCNc1nc(N2CCN(C(=O)CCCCCCCCCCNC(=O)[C@H](CCCCN)n3cc(C[C@@H](C)CC)nn3)CC2)nc(N2CCN(C(=O)CCCCCCCCCCNC(=O)[C@H](CCCN=C(N)N)n3cc(C[C@@H](C)CC)nn3)CC2)n1,-13,-76*,-20%,16µM*,13µM*,nt
CC1CCN(CC2CCN(C(=O)Nc3ccc(Br)cc3F)CC2)CC1,-19,nt,-11%,-13%,9%,i
CCOc1nc2ccccc2nc1NS(=O)(=O)c1ccc(Cl)cc1,4,6,-11%,-22%,-20%,i
Cc1cc(NC(=O)c2ccc3c(c2)OCO3)no1,-3,-14,-6%,-11%,3%,i
C1=Cc2ccccc2/C1=C\c1cc2c3c(c1)CCCN3CCC2,nt,nt,nt,-3%,-1%,nt
CN(C)C(=S)N=Nc1[nH]c2ccccc2c1O,-11,-29,nt,-72%,2.8µM*,nt
CCNC(=O)C1CCCN(Cc2cc(C(F)(F)F)ccc2Cl)CC1 (configuration not stated),-20,-76*,-4%,-6%,-7%,i
COc1ccc(SCC(=O)c2cc(C)c(OC(=S)N(C)C)c(C)c2)cc1,0,-51*,31%,-28%,-3%,i
Cc1cccc(C(=O)NNC(=O)c2c(O)c3ccccc3n(C)c2=O)c1,30*,58,-9%,-22%,?,i
O=C(NC(c1ccccc1)c1ccc2ccccc2n1)C1CCN(Cc2cccc(C(F)(F)F)c2)CC1 (configuration not stated),-21,-63*,?,-26%,?,?
CC(C)CC(c1nnnn1Cc1ccco1)N1CCN(C2CCCC2)CC1 (configuration not stated),1,-60*,3%,2%,3%,?
COc1ccc(CN2CCC(C(=O)NC(c3ccc4c(c3)OCO4)c3ccccn3)CC2)cc1 (configuration not stated),-13,0,6%,-19%,-8%,?
O=C(NCCn1cc(SCc2ccccc2F)c2ccccc21)c1cccs1,-3,nt,?,-29%,10µM*,?

# Compound activity as filed in PubChem BioAssay.
